Screens from PubChem BioAssay.
The entries come from a sample that favours hits as a whole.
mcGAS MS inh = inhibitors of Mus musculus cyclic GMP-AMP synthase, initial high-throughput assay, cell-free, RapidFire MS | AID 1259397, 2018 | 130,000 tested, 0.18% active | recombinant mouse cGAS, cGAMP by RapidFire MS | inhibition, % at 12.5 µM;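 active means inhibition of cGAS enzyme activity at or above 60%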;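 further: enzyme stimulated by 45 bp dsDNA with ATP and GTP substrates; cGAMP share of summed cGAMP plus half ATP and half GTP signals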
Target sequence (Q8C6L5 whole entry, looked up): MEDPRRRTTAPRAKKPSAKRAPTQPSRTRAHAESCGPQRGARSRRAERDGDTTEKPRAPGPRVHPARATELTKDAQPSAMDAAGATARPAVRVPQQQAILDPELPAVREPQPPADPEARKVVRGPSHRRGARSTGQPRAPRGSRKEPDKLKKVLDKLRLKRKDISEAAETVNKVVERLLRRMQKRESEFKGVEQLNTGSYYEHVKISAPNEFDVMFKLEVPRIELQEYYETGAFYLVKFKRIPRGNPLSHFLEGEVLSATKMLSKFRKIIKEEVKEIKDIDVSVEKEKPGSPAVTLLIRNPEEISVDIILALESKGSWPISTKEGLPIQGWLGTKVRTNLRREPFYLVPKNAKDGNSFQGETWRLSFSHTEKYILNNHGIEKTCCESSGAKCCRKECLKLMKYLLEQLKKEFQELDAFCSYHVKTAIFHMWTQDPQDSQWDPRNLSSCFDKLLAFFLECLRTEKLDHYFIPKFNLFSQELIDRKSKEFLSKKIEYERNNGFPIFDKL
Large screens that a line does not name were inactive; ! = repeats disagree.

Cc1nc2c(cc(O)c3ccsc32)s1	none
CCN(CC)CCNc1ccc(CO)c2sc3ccccc3c(=O)c12	mcGAS MS inh 66!
COc1ccc(CNCc2ccccc2Cn2cccn2)c(Cl)c1	mcGAS MS inh 83
N#Cc1ccc(Oc2ncccc2[N+](=O)[O-])c(Cl)c1	none
C=CCn1c(N/N=C\c2cccc(O)c2)nc2c1c(=O)[nH]c(=O)n2C	none
C=CCN=Cc1c(C(F)(F)F)[nH]n(-c2nc3ccccc3s2)c1=O	none
COc1ccccc1C(=O)Nc1c2c(nn1-c1cccc(C)c1C)CSC2	none
COc1cc(CN2CCN(C(C)=O)CC2)c(O)c(C(C)(C)C)c1	none
Oc1ccc2ccccc2c1SSc1c(O)ccc2ccccc12	mcGAS MS inh 66
O=C(O)c1ccc(N=Nc2c(-c3ccccc3)[nH]n(-c3ccc([N+](=O)[O-])cc3)c2=O)cc1	mcGAS MS inh 76
N#Cc1ccccc1NC(=O)c1n[nH]c([N+](=O)[O-])c1Br	mcGAS MS inh 70
O=C(Nc1ccc2scnc2c1)C1CC(=O)N(CC2CC2)C1 (stereo unspecified)	none
CCN1CC(C(=O)Nc2ccc(OC(F)(F)F)cc2)CC1=O (stereo unspecified)	none
COC(=O)C1=C(C)NC(C)=C(C(=O)OC)C1c1ccccc1[N+](=O)[O-]	mcGAS MS inh 73!
O=c1/c(=C/c2cccc([N+](=O)[O-])c2)sc2nc3cc(Br)cnc3n12	none
CC1=C(c2ccccc2)[N+](=O)C2(CCCC2)N1[O-]	mcGAS MS inh 64.1
COc1ccc(N2C(=O)C(N)C(=N)C2(C)C)cc1 (stereo unspecified)	none
CCN(CC)CCNc1nc2c(F)cccc2s1	none
Cc1ccc2c(c1)c(CNC(=O)CCc1c(C)nn(C)c1C)nn2C	none
O=C(CSc1nnc(-c2ccc(F)cc2)o1)c1ccc2c(c1)OCO2	none
c1ccc(CCc2nn3c(C4COc5ccccc5O4)nnc3s2)cc1 (stereo unspecified)	none
CN(CCNC(=O)c1ccn(-c2ccccc2Cl)n1)C1CC1	none
N#CC1C(=N)SC(=N)C(C#N)C1c1ccc([N+](=O)[O-])cc1 (stereo unspecified)	mcGAS MS inh 62
OCc1cn(-c2ccccc2Cl)nn1	mcGAS MS inh 94
COC(=O)c1ccc(CN2C(=O)C(C)(C)ON=C2c2ccc(C)cc2)o1	none
COc1ccc(C)nc1NC(=O)CCc1ccsc1	none
COc1cc(-c2cccc(C(=O)O)c2)ccc1NC(C)=O	none
CC(C)c1cc(C2CCN(C(=O)C3=NN(C)C(=O)CC3)CC2)[nH]n1	mcGAS MS inh 78
CCOC(=O)C1(C)CCCCN1C(=O)c1c(F)cccc1F (stereo unspecified)	none
COc1ccccc1-c1ccc(C(=O)N2CC(c3ccncc3)C2)cc1	none
Cc1cc(C)c2c(CC(=O)N3CCC4(CN(C)C(=O)O4)C3)coc2c1C (stereo unspecified)	none
CCOC(=O)c1nn(-c2ccccc2)c(=O)cc1OS(=O)(=O)c1cccs1	none
O=C(c1csc(COc2ccc(F)cc2F)n1)N1CCCC1	none
Cc1cc(C)c(C(=O)O)c(=O)[nH]1	none
O=S(=O)(Cc1ccccc1Cl)N1CCOC2(CNCCOC2)C1 (stereo unspecified)	none
Cc1cc(C)n(-c2cccc(-c3ccc(N)nc3)c2)n1	none
CCOc1ccc2nc(NC(=O)CC)sc2c1	none
N#Cc1cccc(N/N=C2\CCn3cccc32)c1	none
COc1ccc(-c2cc(NC(=O)C3CC3)ccc2OC)cc1	none
COc1cccc2c1C(=O)c1c(O)c3c(c(O)c1C2=O)C[C@@](O)(C(C)=O)C[C@@H]3O[C@H]1C[C@H](N)[C@H](O)[C@H](C)O1	mcGAS MS inh 91!
O=S(=O)(CC1CCCO1)Nc1ccc(N2CCCC2)c(Cl)c1 (stereo unspecified)	none
COc1ccc(CNc2ncn[nH]2)cc1OC	none
O=C(COC(=O)c1ccc(Br)o1)NC(c1ccccc1)c1ccccc1	none
Cc1cc(O)c(C=O)c(O)c1C(=O)O	mcGAS MS inh 81.8
CC(=O)N1CCN(C(=O)C2C3CC4CC(C3)CC2C4)CC1 (stereo unspecified)	none
CCCC1C(C#N)C(=N)SC(=N)C1C#N (stereo unspecified)	none
CCS(=O)(=O)c1cccc(C(=O)Nc2c3c(nn2-c2ccccc2)CCC3)c1	none
N#Cc1ccc([N+](=O)[O-])c(O)c1	none
CC(C)(C)c1ccc(C(=O)Nc2n[nH]c(C(F)(F)F)n2)cc1	none
Cc1ccc(C=Cc2sc3ccccc3[n+]2CCCS(=O)(=O)O)cc1	mcGAS MS inh 86
N[n+]1cnn(CC(=O)c2ccc(Br)cc2Br)c1	mcGAS MS inh 83
COc1ccc(N(C(F)F)S(=O)(=O)c2ccc(Cl)cc2)cc1Cl	none
CN1CCN(C)C(CNC(=O)C2CC2c2ccc(Cl)c(Cl)c2)C1 (stereo unspecified)	none
CC(C)C(NS(=O)(=O)c1ccccc1)C(=O)N1CCN(c2ccccc2Cl)CC1 (stereo unspecified)	none
COC(=O)CCNC(=O)CC(c1ccccc1)c1ccccc1F (stereo unspecified)	none
O=C1Oc2ccccc2C2c3sc(=O)[nH]c3SCC12 (stereo unspecified)	mcGAS MS inh 91
O=C1NC(=O)C2C1Sc1[nH]c(=O)sc1C2c1ccco1 (stereo unspecified)	mcGAS MS inh 88.9
COCCOC(=O)C1=C(C)N(C)C(=O)NC1c1ccccc1[N+](=O)[O-] (stereo unspecified)	none
CCN(CC)CCCC(C)Nc1c2ccc(Cl)cc2nc2ccc(OC)cc12 (stereo unspecified)	mcGAS MS inh 68!
CCC(=O)Nc1ccc(C(=O)Cn2cc(Br)cn2)cc1	none
Cc1[nH]n(-c2nc3ccccc3s2)c(=O)c1C=NC1CCN(Cc2ccccc2)CC1	none
CC(C)c1nc(NC(=O)c2cn(Cc3cccs3)nn2)n[nH]1	none
CCC1CN(C(=O)C(C)SC)CCO1 (stereo unspecified)	none
Cc1nc(C(=O)N(CC2COc3ccccc3O2)C(C)C)cs1 (stereo unspecified)	none
O=C(Oc1ccc(-c2nnco2)cc1)C1=CC=CN2CCS(=O)(=O)N=C12	none
C=C1C[C@]23C[C@@]1(O)CC[C@H]2[C@@]12C=C[C@H](O)[C@](C)(C(=O)O1)[C@H]2[C@@H]3C(=O)O	none
Cc1cc2nc3c(=O)[nH]c(=O)nc-3n(CC(O)C(O)C(O)CO)c2cc1C (stereo unspecified)	none
N#Cc1ccc(N=Nc2c(-c3ccc([N+](=O)[O-])cc3)[nH]n(-c3ccccc3)c2=O)cc1	none
CN1CC2(CCN(Cc3nccn3Cc3ccccc3)C2)OC1=O (stereo unspecified)	none
CCOc1ccc(Br)cc1S(=O)(=O)N1CCN=C1C	none
O=c1c(O)c(-c2cc(O)c(O)c(O)c2)oc2cc(O)cc(O)c12	mcGAS MS inh 94
CC(C)=CC(=O)N1CCC(c2cc(C(C)C)n[nH]2)CC1	none
CCC(C)NC(=O)CSc1nc(C)nc2sc3c(c12)CCC3 (stereo unspecified)	none
CCOC(=O)CN1C(=O)CSC1=CC#N	mcGAS MS inh 82.5
Cc1cc(C)cc(NC(=O)Cc2csc(NC(=O)c3cccs3)n2)c1	none
Cc1nn(CC(=O)c2ccc(Cl)cc2Cl)c(C)[n+]1N	none
CC(=O)N[C@@H]1C[C@H](Cc2ccccc2)O[C@H](c2cccc3nsnc23)C1	none
